Measurements published in PubChem BioAssay AID623959 (National Center for Advancing Translational Sciences (NCATS), 2012).
The whole screen tested about 1,400 compounds, of which fewer than 10 were called active. Inconclusive results (about 8%) are left out. The call rests on the fitted dose curve; in most records, active means well fitted curve in the direction sought with a large enough effect; inconclusive means small, poorly fitted or top-dose-only effect, or another doubt; inactive means no such curve, though single readings can be large or run the other way. These entries were drawn from the full list.

Molecular target: Transient receptor potential cation channel subfamily V member 1 (Homo sapiens) (UniProt Q8NER1)
Sequence (Q8NER1 whole entry, looked up): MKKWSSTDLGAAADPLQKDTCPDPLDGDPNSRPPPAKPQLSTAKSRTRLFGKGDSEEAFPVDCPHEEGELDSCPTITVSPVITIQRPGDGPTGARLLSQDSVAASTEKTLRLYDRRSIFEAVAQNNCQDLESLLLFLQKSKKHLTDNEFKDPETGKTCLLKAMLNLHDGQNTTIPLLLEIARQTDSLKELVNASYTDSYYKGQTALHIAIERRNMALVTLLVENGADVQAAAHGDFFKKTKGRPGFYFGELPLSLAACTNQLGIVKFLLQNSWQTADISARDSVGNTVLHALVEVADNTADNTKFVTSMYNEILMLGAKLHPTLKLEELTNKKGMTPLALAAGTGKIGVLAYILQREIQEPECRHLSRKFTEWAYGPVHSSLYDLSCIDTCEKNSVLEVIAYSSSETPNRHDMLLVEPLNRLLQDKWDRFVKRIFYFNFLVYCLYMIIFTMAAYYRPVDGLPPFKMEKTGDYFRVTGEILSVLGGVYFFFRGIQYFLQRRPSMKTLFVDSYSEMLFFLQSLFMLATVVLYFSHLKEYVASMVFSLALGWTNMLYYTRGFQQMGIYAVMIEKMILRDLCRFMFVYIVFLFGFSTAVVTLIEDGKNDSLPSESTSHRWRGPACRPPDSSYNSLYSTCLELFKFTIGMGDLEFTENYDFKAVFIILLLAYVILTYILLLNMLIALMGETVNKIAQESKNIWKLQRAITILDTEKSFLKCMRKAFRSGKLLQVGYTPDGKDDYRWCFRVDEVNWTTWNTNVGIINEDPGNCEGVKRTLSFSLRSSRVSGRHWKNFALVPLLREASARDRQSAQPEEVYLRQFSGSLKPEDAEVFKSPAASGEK
Assay: qHTS Assay for Compounds that Act as Potentiators of the Vanilloid Receptor 1: Hit Validation
Conditions: TRPV1-expressing cells, Fluo-8 calcium influx, capsaicin EC20; series mostly up to 42.1 µM
From the text: The transient receptor potential ion channel, family V, number 1, (TRPV1) is one of the most important molecular transducers of painful stimuli and a potential target for analgesic drug development. Although recent clinical trials with orthosteric antagonists have not produced a successful drug because of a hyperthermia side effect and their tendency to block thermal noxious pain, this ion channel is undeniably well placed in the pain pathway, and the idea of blocking pain signals before they enter the CNS is an excellent concept and of proven efficacy when TRPV1 agonists are used. We propose a new approach involving allosteric modulation to impose an activity-dependent constraint within the context of inflammation and tissue damage that would alter the responsiveness of the channel in a way that an orthosteric vanilloid antagonist cannot achieve. We believe that the allosteric modulator approach has not been explored for this target. The main goal of this proposal is to identify additional, new, potent allosteric modulators of TRPV1 that can be used to investigate TRPV1 function. Our recent report provides evidence of proof of concept, but the compounds are just at the edge of utility in terms of potency. […] The question of whether they can be used as analgesic agents is complex, but if suitable compounds are identified then testing for analgesic properties will be conducted. Compounds identified as agonists were re-tested in the primary screen for hit validation. NIH Chemical Genomics Center [NCGC] NIH Molecular Libraries Probe Centers Network [MLPCN] MLPCN Grant: MH089480 Assay Submitter (PI): Michael Iadarola, National Institute of Dental and Cranofacial Research
Upon TRPV1 activation in TRPV1 cells, the channel opens and extracellular cations flow through the channel into the cytosol. A calcium binding dye (Fluo-8) becomes fluorescent when bound to calcium. This dye is pre-loaded into cells and is used as a marker for calcium influx. The amount of accumulated calcium is precisely quantified using the FDSS kinetic reader and the calcium dye. For the HTS assay, freshly prepared cells are plated at a density of 2000/well in 3 ul medium in 1536-well plates and cultured overnight at 35.5C. Cells will be loaded with 1 ul of the homogeneous calcium dye (ABD Bioquest) at room temperature for 40 to 90 minutes. Plates will be loaded into the FDSS kinetic reader and a 1 sec / cycle for 10 second baseline signal will be measured. Compound library will then be added with a pintool at 23 nl and measured kinetically for 3 minutes. This portion of the read is considered the agonist portion of the screen. Following the 3 minutes of incubation, an on board pipettor will deliver 1 ul of capsaicin for a final concentration equal to the EC20. Signal will be measured kinetically for an additional 2 minutes. This portion of the read is considered the allosteric enhancer portion of the screen. The FDSS reader has a standard filter set capable of measuring calcium bound Fluo-8 (ex=480 and em=520 nm).

Potency, inactive:
CC(Oc1cccc(Cl)c1)C(=O)Nc1nc(-c2ccccn2)cs1 (centres undefined)
Cc1cc(C)c(C(=O)N2CCCC(Nc3ccc(C)c(C)c3)C2)o1 (centres undefined)
Cc1[nH]c2ccccc2c1-c1nc2ccccc2[nH]1
CSc1ncccc1C(=O)OCc1ccc(Br)cc1
COc1ccc(-c2nn(-c3ccccc3)cc2C(=O)NC(=S)Nc2cc(Cl)ccc2Cl)cc1
CCOCCCn1c(=S)[nH]c2cc(C(=O)N3CCC(C(N)=O)(N4CCCCC4)CC3)ccc2c1=O
CCOc1c(Nc2ccc(C(C)C)cc2)c(=O)c1=O
O=C(Cc1cccs1)Nc1cccc(-c2nnc(-c3ccco3)o2)c1
O=C(NCc1ccncc1)c1ccc(Oc2ccccc2)cc1
CC(C)C[C@H](NC(=O)c1[nH]cnc1C(=O)N[C@@H](Cc1ccccc1)C(=O)OC(C)(C)C)C(=O)OC(C)(C)C
CC(C)(C)C(=O)CSc1ncnc2c1cnn2Cc1ccccc1
CCC(CO)NCc1ccc(OCC(O)c2ccccc2)c(OC)c1 (centres undefined)
COc1c(O)ccc(/C=N\NC(=O)c2ccc3c(c2)OCO3)c1[N+](=O)[O-]
O=C(CCCCn1c(=O)c2ccccc2n(CC(=O)NC2CCCC2)c1=O)NCc1ccco1
CC(=O)c1cccc(NC(=O)/C(=C\c2cccnc2)NC(=O)c2ccc(C)cc2)c1
C=C(C)c1cccc(C(C)(C)NC(=O)Nc2cccnc2)c1
COCCn1cnnc1SCC(=O)Nc1cc(OC)c([N+](=O)[O-])cc1C
Cc1ccc(NC(=O)CN(C)C(C)C(=O)Nc2ccc(S(=O)(=O)N3CCCC3)cc2)cc1 (centres undefined)
O=C(NCc1cccnc1)c1ccc(-c2ccc(Cl)cc2)o1
CC(C)=NOCC(=O)Nn1c(COc2ccccc2)nc2ccccc2c1=O
O=C(Nc1ccc(F)cc1)c1ccc2ncsc2c1
CC(=O)Oc1ccc(/C=C/c2nc3ccccc3c(=O)o2)cc1
CCOc1ccc(OCCC(=O)N(CC(=O)Nc2ccccc2C(F)(F)F)Cc2ccco2)cc1
CN(C)/C=C/C(=O)c1nnn(C2CCCCC2)c1NC1CCCCC1
